Test results taken from PubChem BioAssay AID1159580 (chemical genetic matrix, 2015).
Where “and” joins values, the source holds several entries; their conditions need not be identical. Equal entries are not always repeated. Screen size: about 5,500 compounds; about 2,000 (36%) were called active. Roughly 18% stayed inconclusive and do not appear here. Cut-off read from the data, not from the text of the source: active = normalized growth mostly below about 0.91 (no sharp cut-off); inconclusive = no clear call, values can overlap the other calls; inactive = mostly above about 0.92. This is one part of the list. A structure can be active in one record and inactive in another.

Experiment: chemical genetic growth profiling, strain panel (AID 1159580);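 note: tested at 20 µM; growth read once vehicle control cultures reached saturation at 30 °C; 1 = growth at the plate median or of vehicle wells; lower values mean less growth of the strain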
Conditions: S. cerevisiae deletion strains, growth OD

C=CCCCCCCCCC(=O)O
normalized growth (locus YAL021C, strain ccr4, stronger effect = lower value): 0.996 (inactive) and 1 (inactive)
normalized growth (locus YAL026C, strain drs2, stronger effect = lower value): 0.984 (inactive) and 0.932 (inactive)
normalized growth (locus YAL030W, strain snc1, stronger effect = lower value): 0.973 (inactive) and 0.992 (inactive)
normalized growth (locus YBL061C, strain skt5, stronger effect = lower value): 0.968 (inactive) and 1 (inactive)
normalized growth (locus YBR009C, strain hhf1, stronger effect = lower value): 0.977 (inactive) and 0.983 (inactive)
normalized growth (locus YBR023C, strain chs3, stronger effect = lower value): 0.977 (inactive) and 0.985 (inactive)
normalized growth (locus YBR171W, strain sec66, stronger effect = lower value): 0.983 (inactive) and 0.976 (inactive)
normalized growth (locus YBR231C, strain swc5, stronger effect = lower value): 0.989 (inactive) and 1.01 (inactive)
normalized growth (locus YBR279W, strain paf1, stronger effect = lower value): 0.975 (inactive) and 0.985 (inactive)
normalized growth (locus YCL011C, strain gbp2, stronger effect = lower value): 0.978 (inactive) and 0.989 (inactive)
normalized growth (locus YCL016C, strain dcc1, stronger effect = lower value): 0.988 (inactive) and 0.992 (inactive)
normalized growth (locus YCL061C, strain MRC1, stronger effect = lower value): 0.99 (inactive) and 0.991 (inactive)
normalized growth (locus YCL069W, strain vba3, stronger effect = lower value): 0.989 (inactive) and 0.991 (inactive)
normalized growth (locus YCR088W, strain abp1, stronger effect = lower value): 0.978 (inactive) and 1 (inactive)
normalized growth (locus YDL005C, strain med2, stronger effect = lower value): 0.962 (inactive) and 1 (inactive)
normalized growth (locus YDL040C, strain nat1, stronger effect = lower value): 0.974 (inactive) and 0.994 (inactive)
normalized growth (locus YDR001C, strain nth1, stronger effect = lower value): 0.978 (inactive) and 1 (inactive)
normalized growth (locus YDR069C, strain doa4, stronger effect = lower value): 0.984 (inactive) and 0.997 (inactive)
normalized growth (locus YDR137W, strain rgp1, stronger effect = lower value): 0.988 (inactive) and 0.986 (inactive)
normalized growth (locus YDR159W, strain sac3, stronger effect = lower value): 1 (inactive) and 1.06 (inactive)
normalized growth (locus YDR195W, strain ref2): 1 (inactive) and 1.09 (inactive)
normalized growth (locus YDR297W, strain sur2, stronger effect = lower value): 0.978 (inactive) and 0.998 (inactive)
normalized growth (locus YDR334W, strain swr1, stronger effect = lower value): 0.988 (inactive) and 0.976 (inactive)
normalized growth (locus YDR335W, strain msn5, stronger effect = lower value): 0.981 (inactive) and 0.965 (inactive)
normalized growth (locus YDR392W, strain spt3, stronger effect = lower value): 0.898 (inactive) and 0.647 (active)
normalized growth (locus YEL003W, strain gim4, stronger effect = lower value): 0.984 (inactive) and 0.981 (inactive)
normalized growth (locus YEL037C, strain rad23, stronger effect = lower value): 0.969 (inactive) and 0.972 (inactive)
normalized growth (locus YEL061C, strain CIN8 (second series), stronger effect = lower value): 0.982 (inactive) and 0.992 (inactive)
normalized growth (locus YER015W, strain faa2, stronger effect = lower value): 0.985 (inactive) and 0.992 (inactive)
normalized growth (locus YER016W, strain bim1, stronger effect = lower value): 0.978 (inactive) and 0.985 (inactive)
normalized growth (locus YER111C, strain swi4, stronger effect = lower value): 0.981 (inactive) and 1 (inactive)
normalized growth (locus YER155C, strain BEM2 (second series), stronger effect = lower value): 0.977 (inactive) and 0.947 (inactive)
normalized growth (locus YFR010W, strain ubp6, stronger effect = lower value): 1.02 (inactive) and 0.951 (inactive)
normalized growth (locus YGL167C, strain pmr1, stronger effect = lower value): 0.961 (inactive) and 0.995 (inactive)
normalized growth (locus YGL173C, strain kem1, stronger effect = lower value): 0.984 (inactive) and 0.975 (inactive)
normalized growth (locus YGL227W, strain vid30, stronger effect = lower value): 0.97 (inactive) and 1 (inactive)
normalized growth (locus YGL240W, strain doc1, stronger effect = lower value): 0.976 (inactive) and 0.911 (inactive)
normalized growth (locus YGL253W, strain hxk2, stronger effect = lower value): 0.983 (inactive) and 0.978 (inactive)
normalized growth (locus YHR013C, strain ard1, stronger effect = lower value): 1.21 [resistant] (active) and 0.965 (inactive)
normalized growth (locus YHR027C, strain rpn1, stronger effect = lower value): 0.981 (inactive) and 0.971 (inactive)
normalized growth (locus YHR030C, strain SLT2, stronger effect = lower value): 0.948 (inactive) and 0.105 (active)
normalized growth (locus YHR079C, strain IRE1, stronger effect = lower value): 0.979 (inactive) and 0.111 (active)
normalized growth (locus YHR142W, strain chs7, stronger effect = lower value): 1.01 (inactive) and 0.926 (inactive)
normalized growth (locus YJL092W, strain hpr5, stronger effect = lower value): 0.979 (inactive) and 0.99 (inactive)
normalized growth (locus YJL095W, strain BCK1 (second series), stronger effect = lower value): 0.98 (inactive) and 0.996 (inactive)
normalized growth (locus YJL095W, strain BCK1, stronger effect = lower value): 0.974 (inactive) and 0.136 (active)
normalized growth (locus YJL115W, strain asf1, stronger effect = lower value): 0.974 (inactive) and 0.969 (inactive)
normalized growth (locus YJL129C, strain trk1, stronger effect = lower value): 0.984 (inactive) and 0.778 (active)
normalized growth (locus YJL154C, strain vps35, stronger effect = lower value): 0.978 (inactive) and 0.995 (inactive)
normalized growth (locus YJL164C, strain tpk1, stronger effect = lower value): 0.973 (inactive) and 0.929 (inactive)
normalized growth (locus YJL166W, strain qcr8, stronger effect = lower value): 0.993 (inactive) and 0.959 (inactive)
normalized growth (locus YJL187C, strain SWE1, stronger effect = lower value): 0.979 (inactive) and 0.99 (inactive)
normalized growth (locus YJR066W, strain TOR1, stronger effect = lower value): 0.928 (inactive) and 0.0525 (active)
normalized growth (locus YKL160W, strain elf1, stronger effect = lower value): 0.997 (inactive) and 0.97 (inactive)
normalized growth (locus YKR026C, strain gcn3, stronger effect = lower value): 0.951 (inactive) and 0.98 (inactive)
normalized growth (locus YKR091W, strain srl3, stronger effect = lower value): 0.986 (inactive) and 0.997 (inactive)
normalized growth (locus YLL001W, strain dnm1, stronger effect = lower value): 0.978 (inactive) and 0.993 (inactive)
normalized growth (locus YLL026W, stronger effect = lower value): 0.975 (inactive) and 0.996 (inactive)
normalized growth (locus YLL041C, strain sdh2, stronger effect = lower value): 0.992 (inactive) and 0.988 (inactive)
normalized growth (locus YLR027C, strain aat2, stronger effect = lower value): 0.987 (inactive) and 0.983 (inactive)
normalized growth (locus YLR113W, strain HOG1, stronger effect = lower value): 1.1 (inactive) and 0.156 (active)
normalized growth (locus YLR221C, strain rsa3, stronger effect = lower value): 0.984 (inactive) and 0.937 (inactive)
normalized growth (locus YLR258W, strain gsy2, stronger effect = lower value): 0.981 (inactive) and 1.01 (inactive)
normalized growth (locus YLR262C, strain YPT6 (second series), stronger effect = lower value): 0.978 (inactive) and 0.977 (inactive)
normalized growth (locus YLR320W, strain mms22, stronger effect = lower value): 0.998 (inactive) and 0.925 (inactive)
normalized growth (locus YLR342W, strain FKS1, stronger effect = lower value): 0.98 (inactive) and 0.989 (inactive)
normalized growth (locus YLR357W, strain rsc2, stronger effect = lower value): 0.948 (inactive) and 0.927 (inactive)
normalized growth (locus YLR370C, strain arc18, stronger effect = lower value): 0.987 (inactive) and 1 (inactive)
normalized growth (locus YLR384C, strain iki3, stronger effect = lower value): 0.968 (inactive) and 0.985 (inactive)
normalized growth (locus YML120C, strain ndi1, stronger effect = lower value): 0.997 (inactive) and 0.931 (inactive)
normalized growth (locus YMR058W, strain fet3, stronger effect = lower value): 0.981 (inactive) and 0.952 (inactive)
normalized growth (locus YMR125W, strain sto1, stronger effect = lower value): 0.938 (inactive) and 0.956 (inactive)
normalized growth (locus YMR129W, stronger effect = lower value): 0.993 (inactive) and 0.997 (inactive)
normalized growth (locus YMR205C, strain PFK2, stronger effect = lower value): 0.966 (inactive) and 1.04 (inactive)
normalized growth (locus YMR231W, strain pep5, stronger effect = lower value): 0.97 (inactive) and 0.951 (inactive)
normalized growth (locus YNL071W, strain lat1, stronger effect = lower value): 0.982 (inactive) and 0.953 (inactive)
normalized growth (locus YNL183C, strain NPR1, stronger effect = lower value): 0.933 (inactive) and 0.0268 (active)
normalized growth (locus YNL209W, strain ssb2, stronger effect = lower value): 0.979 (inactive) and 0.984 (inactive)
normalized growth (locus YNL248C, strain rpa49, stronger effect = lower value): 1.01 (inactive) and 0.852 (active)
normalized growth (locus YNL322C, strain KRE1 (second series), stronger effect = lower value): 0.981 (inactive) and 0.991 (inactive)
normalized growth (locus YNR049C, strain mso1, stronger effect = lower value): 0.979 (inactive) and 0.992 (inactive)
normalized growth (locus YOR001W, strain rrp6, stronger effect = lower value): 0.987 (inactive) and 0.93 (inactive)
normalized growth (locus YOR070C, strain gyp1, stronger effect = lower value): 0.974 (inactive) and 0.975 (inactive)
normalized growth (locus YOR080W, strain dia2, stronger effect = lower value): 0.965 (inactive) and 0.987 (inactive)
normalized growth (locus YOR083W, strain WHI5, stronger effect = lower value): 1.01 (inactive) and 0.909 (inactive)
normalized growth (locus YOR106W, strain vam3, stronger effect = lower value): 1.01 (inactive) and 0.925 (inactive)
normalized growth (locus YOR231W, strain MKK1, stronger effect = lower value): 0.953 (inactive) and 0.105 (active)
normalized growth (locus YOR265W, strain rbl2, stronger effect = lower value): 0.981 (inactive) and 0.986 (inactive)
normalized growth (locus YOR270C, strain vph1, stronger effect = lower value): 1.01 (inactive) and 0.771 (active)
normalized growth (locus YOR290C, strain snf2, stronger effect = lower value): 0.992 (inactive) and 0.916 (inactive)
normalized growth (locus YPL051W, strain arl3, stronger effect = lower value): 0.986 (inactive) and 0.967 (inactive)
normalized growth (locus YPL078C, strain atp4, stronger effect = lower value): 0.982 (inactive) and 0.88 (active)
normalized growth (locus YPL106C, strain sse1, stronger effect = lower value): 0.988 (inactive) and 1.04 (inactive)
normalized growth (locus YPL240C, strain hsp82, stronger effect = lower value): 0.986 (inactive) and 1 (inactive)
normalized growth (locus YPL256C, strain CLN2, stronger effect = lower value): 1.01 (inactive) and 0.114 (active)

CCCCCCCCCCC/C=C\C(C)(C)/C=C\CCCC(=O)O
normalized growth (locus YAL040C, strain CLN3, stronger effect = lower value): 1.02 (inactive)
normalized growth (locus YCL061C, strain MRC1 (second series), stronger effect = lower value): 1.04 (inactive)
normalized growth (locus YDR150W, strain NUM1, stronger effect = lower value): 1.01 (inactive)
normalized growth (locus YDR363W, strain ESC2, stronger effect = lower value): 1.04 (inactive)
normalized growth (locus YER002W, strain NOP16, stronger effect = lower value): 1.04 (inactive)
normalized growth (locus YJR075W, strain HOC1, stronger effect = lower value): 1.02 (inactive)
normalized growth (locus YMR263W, strain SAP30, stronger effect = lower value): 1.03 (inactive)
normalized growth (locus YMR307W, strain GAS1, stronger effect = lower value): 0.974 (inactive)
normalized growth (locus YNL128W, strain TEP1, stronger effect = lower value): 0.996 (inactive)
normalized growth (locus YNL153C, strain GIM3, stronger effect = lower value): 0.967 (inactive)
normalized growth (locus YNL175C, strain NOP13, stronger effect = lower value): 1.01 (inactive)
normalized growth (locus YNL197C, strain WHI3, stronger effect = lower value): 0.985 (inactive)
normalized growth (locus YNL224C, strain SQS1, stronger effect = lower value): 1 (inactive)
normalized growth (locus YNL322C, strain KRE1, stronger effect = lower value): 1.02 (inactive)
normalized growth (locus YOR083W, strain WHI5 (second series), stronger effect = lower value): 0.965 (inactive)
normalized growth (locus YPL055C, strain LGE1, stronger effect = lower value): 1.08 (inactive)
